This is part of a sample that, as a whole, favours compounds with a hit. Of some 83,000 tested, about 20% had one in any assay.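 In brief: 96-well plates, 48 h treatment, single concentration, percent growth endpoint.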 A number with no mark means an inactive call. Active and inactive are the calls of the source. How the source made its calls: active means growth percent below 10; inactive means the rest.
What follows are compounds tested on MDA-MB-231 breast (assay: NCI-60 one-dose screen, 48 h (100 = growth as untreated, 0 = no growth, -100 = all killed)). Conditions: 10 µM unless noted.
With `C#CCn1cccc1CNc1ccc(OC)cc1` the growth was -53.9% (active). With `NC(N)=Nc1ccc(Oc2cccc(Oc3ccc(Cl)c(C(F)(F)F)c3)c2)cn1` the growth was -82.9% (active). `CCn1c2ccccc2c2cc(-n3nncc3-c3ccccc3)ccc21` was tested, and the growth was 27.2%. `COc1ccc(COc2ccc(/C=C3\C(=O)Nc4ccccc43)cc2OC)cc1` gave a growth of 99.9%. Compound `O=C(CCn1cc[n+](CC(=O)c2ccc(-c3ccccc3)cc2)c1)Nc1cccc2cccnc12` has a growth of 65.1%. With `C[C@@H]1C[C@H]2C(=O)O[C@@H](C)C(NC(=O)[C@H](Cc3cc(F)cc(F)c3)NC(=O)Nc3ccc(C4CC4)cc3F)C(=O)N3CCC[C@H]3C(=O)N3CCCC[C@H]3C(=O)N[C@@H](CO)C(=O)N2C1` (some centres not stated) the growth was 33.9%. In the case of `CCOC(=O)c1c(Nc2ccccc2)nn2c(-c3ccccc3)ccnc12`, the growth is reported as 82.4%. For `C#C[C@]1(O)CC[C@H]2[C@@H]3CC=C4c5sc(-c6cccc(O)c6)nc5CC[C@]4(C)[C@H]3CC[C@@]21C`, the growth was -40.8% (active). `C#C[C@]1(O)CC[C@H]2[C@@H]3CC=C4c5sc(-c6ccc(C)cc6)nc5CC[C@]4(C)[C@H]3CC[C@@]21C` was tested, and the growth was 4.97% (active). `NS(=O)(=O)c1ccc(-n2cc(-c3cccc(NC(=O)c4ccc(N5CCOCC5)c(C(F)(F)F)c4)c3)nn2)cc1` gave a growth of 52%. With `CCO/C=N/C1=C(C#N)C(c2ccc(OC)cc2)c2sc3c(CC)cccc3c2O1` (configuration not stated) the growth was 31.7%. For `O=C(CN1CCN(c2cc(=O)[nH]c3ccc(F)cc23)CC1)Nc1ccc(Cl)cc1`, the growth was 62.2%.

Reference: PubChem BioAssay (NCI)
